Shown are actives, neighbours in structure and some others; about 0.9% of the full set was active somewhere.
gsp antag: qHTS for Antagonists of gsp, the Etiologic Mutation Responsible for Fibrous Dysplasia/McCune-Albright Syndrome: qHTS | Potency, µM (top dose mostly 76.9 µM), for inactives: at the top dose activity change, negative = inhibition, usual class: inhibitors | gsp-mutant cells, cAMP HTRF, 30 min | hit rate 0.4% among 340,000 | AID 624288, 2012; calls by dose curve; cell line not stated here;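 also: intracellular cAMP measured with PDE inhibitor Ro 20-1724 present during compound exposure; potency is read from the fitted curve at half-maximal effect; % is scaled to controls: 0 for no effect and ±100 for the full control effect; nearly all actives have a fitted effect of over 65% in size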
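Cells, 2000/well, grown 16–24 h in DMEM 10% FBS with 0.5 mg/ml G418, then compounds plus […] (300 uM addition stock), 30 min at 37C. cAMP read by HTRF (cAMP-d2 and anti-cAMP antibody-K in lysis buffer) after 30 min RT.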
gsp agonist: qHTS for Agonist of gsp, the Etiologic Mutation Responsible for Fibrous Dysplasia/McCune-Albright Syndrome: qHTS; gsp mutant cells, cAMP HTRF, 30 min; Potency, µM (highest dose often 76.9 µM), without a hit: top-dose activation (cAMP increase), actives largely listed as activators; hit rate 0.13% among 340,000; active = well fitted activation curve with a large enough effect; inconclusive = small, poorly fitted or top-dose-only effect, or another doubt; inactive = no such curve, though single readings can be large or run the other way; cell line not stated here;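 also: phosphodiesterase inhibitor Ro 20-1724 added with compounds to block cAMP breakdown; potency is read from the fitted curve at half-maximal effect; nearly all actives have a fitted effect of over 60% in size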
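Cells stably selected in G418 were plated at 2000/well, grown 16-24 hr, then given compounds in DMSO with the PDE inhibitor […] (300 uM solution added) for 30 min at 37C; cAMP was read by HTRF.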
RXFP1 antagonist: qHTS Assay for Antagonists of the Relaxin Receptor RXFP1 | HEK293-RXFP1, relaxin-stimulated cAMP HTRF, 30 min; hits give low values | Relaxin receptor 1 (Homo sapiens), Q9HBX9 | hit rate 0.59% among 350,000 | AID 1259400, 2018 | activity change, negative = inhibition, % at 57.5 µM;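 active = activity change of -60% or lower, but not beyond a set lower limit; inconclusive = change between -60% and -40%, or beyond the set limit; inactive = change above -40%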; also: % is scaled to controls: 0 for no effect and ±100 for the full control effect
Target sequence (Q9HBX9 whole entry, looked up): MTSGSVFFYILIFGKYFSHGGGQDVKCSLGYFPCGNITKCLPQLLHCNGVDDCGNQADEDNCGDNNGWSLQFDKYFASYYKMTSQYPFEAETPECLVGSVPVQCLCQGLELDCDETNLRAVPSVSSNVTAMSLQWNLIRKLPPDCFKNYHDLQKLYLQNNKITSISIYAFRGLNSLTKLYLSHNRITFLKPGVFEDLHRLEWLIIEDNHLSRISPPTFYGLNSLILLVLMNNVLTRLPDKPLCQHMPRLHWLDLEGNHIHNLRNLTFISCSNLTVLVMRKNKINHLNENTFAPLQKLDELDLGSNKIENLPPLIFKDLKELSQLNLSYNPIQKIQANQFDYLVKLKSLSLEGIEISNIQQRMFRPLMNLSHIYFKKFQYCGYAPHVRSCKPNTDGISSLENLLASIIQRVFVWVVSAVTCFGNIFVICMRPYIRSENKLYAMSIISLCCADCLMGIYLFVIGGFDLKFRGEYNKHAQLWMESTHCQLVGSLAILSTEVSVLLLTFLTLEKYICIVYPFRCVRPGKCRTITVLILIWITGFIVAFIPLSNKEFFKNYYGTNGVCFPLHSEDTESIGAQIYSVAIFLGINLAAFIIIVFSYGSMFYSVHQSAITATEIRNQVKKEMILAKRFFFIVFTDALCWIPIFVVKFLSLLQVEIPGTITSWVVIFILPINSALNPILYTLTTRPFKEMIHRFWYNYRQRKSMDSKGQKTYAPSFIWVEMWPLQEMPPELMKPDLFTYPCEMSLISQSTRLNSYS
RXFP1 agonist: qHTS Assay for Agonists of the Relaxin Receptor RXFP1. Potency, µM (doses to about 57.5 µM), for the others: top-dose activation, actives largely listed as activators. hit rate 0.3% among 370,000. AID 2676, 2010. Relaxin receptor 1 (Homo sapiens), Q9HBX9. HEK293T-RXFP1 cAMP TR-FRET, 30 min; response scale: percent of porcine relaxin response, buffer zero; active = well fitted activation curve with a large enough effect; inconclusive = small, poorly fitted or top-dose-only effect; also: potency is read from the fitted curve at half-maximal effect; % is scaled to controls: 0 for no effect and ±100 for the full control effect; nearly all actives have a fitted effect of over 60% in size
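HEK293 cells stably expressing RXFP1, treated 30 min at 37C with compounds plus PDE4 inhibitor Ro 20174; cAMP measured by HTRF TR-FRET. Normalized to buffer and 29 nM porcine relaxin; EC50 by Hill fit.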
* marks the source's active call; other numbers are inactive results; ? = inconclusive; nt = no result shown; ! = a repeat was not active; [ ] = dose if it differs, or a comment.

SMILES | gsp antag | gsp agonist | RXFP1 antagonist | RXFP1 agonist
Cc1ccc(NC(=O)C2CCCN2S(=O)(=O)c2ccc3c(c2)C(C)(C)C(=O)N3C)cc1 (stereo unspecified) | nt | nt | -15 | 5%
O=C(O)CSCC(=O)N1CCN(c2ccnc3cc(Cl)ccc23)CC1 | 13% | -57% | -13 | 2%
Cc1ccc(NC(=S)NC(=O)/C=C/c2ccco2)c(O)c1 | -10% | 6% | -63* | 3%
O=C(COc1ccc2ccccc2c1)NNC(=O)Cc1ccccc1 | -24% | -5% | -120* | 13%
CCCS(=O)(=O)c1nc(S(=O)(=O)c2ccc(C)cc2)c(NCCCN2CCCC2=O)s1 | -4% | 2.8µM* | 23 | 17%
CCCOc1ccc2c(c1)CC[C@@H]1[C@@H]2CC[C@]2(C)C(OC)CC[C@@H]12 (stereo partly specified) | nt | nt | -10 | nt
COc1ccc(OC)c(C2C(C(=O)c3ccc(C)o3)=C(O)C(=O)N2c2cc(C)on2)c1 (stereo unspecified) | -34% | ? | -12 | ?
N#Cc1ccc(-c2ccc(OCC(=O)NN=Cc3ccncc3)cc2)cc1 | 35µM* | 8% | -28 | nt
COc1ccc(OC)c(CCNC(=O)c2cc3cccc4c3n2CC(C)S4)c1 (stereo unspecified) | nt | nt | -29 | 5%
CCOC(=O)c1cc(-c2ccccc2)n(CC(=O)N(C)c2ccc(OC)cc2)c1C | nt | nt | -74* | -3%
COc1ccc(CNC(=O)CN2C(=O)COc3ccc(S(=O)(=O)N4CCCCCC4)cc32)cc1 | nt | nt | 2 | 1%
CCSc1ncc(Cl)c(C(=O)Nc2sc(C(C)=O)c(C)c2C(=O)OC)n1 | nt | nt | nt | 0%
CCCCOc1ccc(Br)cc1CSC(=N)N | 11% | 4%[15.4 µM] | -71* | 1%
CCOCCCNC(=O)C(c1ccc(C)cc1)N(Cc1ccc2c(c1)OCO2)C(=O)c1ccccc1O (stereo unspecified) | nt | nt | -21 | -1%
O=C(Oc1ccc(N(C(=O)c2ccncc2)S(=O)(=O)c2ccc(F)cc2)cc1)c1ccncc1 | -5% | -21% | -90* | 2%
CC(C)CN1C(=O)c2ccc(C(=O)Nc3ccc(O)cc3C(=O)O)cc2C1=O | -20% | 10%[15.4 µM] | -3 | 1%
CCOC(=O)c1ccc(NC(=O)c2ccc(C)c(S(=O)(=O)N3CCOCC3)c2)cc1 | 28µM* | 0% | ? | 1%
Cc1ccccc1OCCn1c(CCNC(=O)C2CCCCC2)nc2ccccc21 | nt | nt | -12 | -2%
COc1ccc(-c2oc3ncn4nc(-c5ccccc5OC)nc4c3c2-c2ccc(OC)cc2)cc1 | nt | nt | 5 | 0%
CN(C)S(=O)(=O)c1ccc(N2CCCC2)c(C(=O)OCC(=O)N2CCN(c3ccccc3)CC2)c1 | 5% | 5% | -13 | -1%
COc1ccc(CNC(=O)c2nc(S(=O)(=O)Cc3ccccc3)ncc2Cl)cc1 | ? | -12% | -119*! | -3%
CCN(CC(=O)Nc1ccccc1C(F)(F)F)C(=O)CN1C(=O)NC2(CCCC2)C1=O | 6% | -15%[15.4 µM] | -60* | 1%
Cc1cccc(Nc2nnc(SCC(O)=C(C#N)c3nc4ccccc4[nH]3)s2)c1 | -13% | 17% | -81* | nt
CCOC(=O)C(=O)CCc1ccccc1 | nt | nt | -6 | nt
CCOC(=O)C(=O)c1csc(NC=O)n1 | nt | nt | 10 | nt
SMILES | gsp antag | gsp agonist | RXFP1 antagonist | RXFP1 agonist
C=CCn1c(=O)[nH]c2cc(C(=O)N3CCN(c4cccc(Cl)c4)CC3)ccc2c1=O | 32µM* | -42% | -6 | 0%
CCC(C)NC(=O)CSc1nc2cc3c(cc2c(=O)n1Cc1ccc(C(=O)NCCc2ccc(OC)c(OC)c2)cc1)OCO3 (stereo unspecified) | nt | nt | nt | 5%
O=C(c1ccc(CS(=O)Cc2ccc(Cl)cc2)o1)N1CCN(c2ccc(F)cc2)CC1 (stereo unspecified) | -3% | -23% | -1 | 1%
C=CCn1c(O)c(C2=c3ccccc3=NC2=O)c2ccccc21 | 11% | -28% | -95* | 1%
CCOC(=O)C1CCN(C(=O)c2oc3ccc4c(c3c2C)C(O)CC2(CCCCC2)O4)CC1 (stereo unspecified) | 0% | -1% | -94* | 0%
COc1ccccc1CN1CCC(CNC(=O)c2cnn(-c3ccc(C)c(C)c3)c2C2CCN(C(=O)OC(C)(C)C)CC2)CC1 | nt | nt | ? | 1%
Cc1cc(C)cc(NC(=O)Cn2c(=O)n(-c3ccc(C)c(C)c3)c(=O)c3oc4ccccc4c32)c1 | nt | nt | 1 | 3%
CCOC(=O)c1ccc(NC(=O)c2oc(=O)c3ccccc3c2-c2ccccc2)cc1 | nt | nt | -12 | 2%
O=C(NC(=S)Nc1nc(-c2ccccc2)cs1)c1ccco1 | -7% | -59% | -63* | 2%
Cc1ccc2nc(Cl)c(/C=N/NC(=O)[C@H]3C[C@@H]3c3ccccc3)cc2c1 | 2% | -1%[15.4 µM] | 13 | 2%
CCOc1ccc(-c2cn3c(n2)sc2cc(C(=O)NC4CCCc5ccccc54)ccc23)cc1 (stereo unspecified) | nt | nt | 11 | 7%
Cc1c(C(=O)N2CCCC2)sc(NC(=O)c2cccc(Cl)c2)c1C#N | ? | 23% | -27 | 0%
CCc1ccc(CNC(=O)c2cnc(N3CCCCC3)c3ccccc23)cc1 | nt | nt | -39 | ?
CCc1ccccc1-n1c(SCC(=O)Nc2ccc(C)cc2)nc2n[nH]c(C)c2c1=N | nt | nt | -87* | 7%
CC(=O)Nc1ccc(NC(=O)C2CCC(N3C(=O)C4C5C=CC(C6CC56)C4C3=O)CC2)cc1 (stereo unspecified) | 8% | 24% | 2 | 0%
CCCN(CCC)C(=O)C(CCC(=O)OCCCN1CCN(CCOC(=O)Cc2c(C)n(C(=O)c3ccc(Cl)cc3)c3ccc(OC)cc23)CC1)NC(=O)c1ccccc1 (stereo unspecified) | nt | nt | -25 | nt
Cc1ccccc1C(=O)N1CCN(c2ccc(NC(=O)c3ccc4c(c3)OCCO4)cc2)CC1 | 35µM* | -8%[15.4 µM] | ? | -1%
COc1cc2c(cc1OC)C(C)N(C(=O)c1cc3c(s1)-c1c(C)cccc1OC3)CC2 (stereo unspecified) | 35µM* | -70% | nt | 4%
N#CCCn1nc(-c2ccc(Br)cc2)cc1Nc1ccccc1NC(=O)C(F)(F)F | 32µM* | 19%[15.4 µM] | -12 | 2%
Cc1ccc(Nc2cc(C)nc3ccc(C)cc23)cc1 | 5% | 1% | -82* | 1%
CC[C@@H](CO)NCCN[C@@H](CC)CO | nt | nt | -9 | nt
O=C(c1ccccc1O)N1N=C(c2ccccc2)CC1(O)C(F)(F)F (stereo unspecified) | 1% | -94% | -76* | -1%
COc1ccc(N(C)C(=O)c2ccc3c(Cl)c4c(nc3c2)CCCC4)c(OC)c1 | ? | -20% | -96* | 2%
COc1ccc(C(=O)NCC(=O)Nc2ccc(F)cc2)cc1OC | 6% | 13% | 5 | -1%
CCCCC(=O)NC(c1ccc([N+](=O)[O-])cc1)c1c(O)ccc2ccccc12 (stereo unspecified) | ? | 3%[15.4 µM] | -62* | 0%
CCc1ccc(OCC(=O)N(Cc2ccc(C(C)C)cc2)C2CCS(=O)(=O)C2)cc1 (stereo unspecified) | nt | nt | -38 | 1%
CC(=O)Nc1ccc(NC(=O)CSc2nnc3ccc(-c4ccccn4)nn23)cc1 | 0% | 11%[15.4 µM] | -106* | 4%

Screening results deposited in PubChem by National Center for Advancing Translational Sciences (NCATS).
